Results filed as inconclusive are left out. Active and inactive are the calls of the source. Unless noted, the call rests on the fitted dose curve; in most records, active means well fitted curve in the direction sought with a large enough effect in the repeat runs; inconclusive means weak or mixed curves; inactive means no such curve, though single readings can be large; an effect the other way counts as inactive or inconclusive.
Legend:
[1] = A CellTox Green Cytotoxicity Assay to monitor cytotoxicity in HEK293 cells - 8 hour (AID 1224884); further: nearly all actives have a fitted effect of over 35% in size
In short: (§1)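 HEK293 cells, 600/well, were preincubated 5 hours and then exposed to compounds at 37 C for up to 40 hours. A cell-impermeant cyanine dye staining dead-cell DNA was read by fluorescence at 0, 8, 16, 24, 32 and 40 h time points.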

[2] = qHTS RealTime-Glo MT Cell Viability Assay in HEK293 cells - 24 hour (AID 1224886); further: nearly all actives have a fitted effect of over 50% in size; further: potency means the concentration at half of the fitted maximal effect; on activity change, negative = cytotoxicity: top concentration of the series differs between compounds
In short: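 HEK293 cells seeded with NanoLuc/prosubstrate reagent, rested 5 h at 37 C, then dosed and kept at 37 C up to 40 h. Nonlytic real-time luminescence from viable cells read at 0, 8, 16, 24, 32 and 40 h.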

[3] = qHTS RealTime-Glo MT Cell Viability Assay in HEK293 cells - 8 hour (AID 1224887); further: nearly all actives have a fitted effect of over 50% in size; further: potency means the concentration at half of the fitted maximal effect; on activity change, negative = cytotoxicity: top concentration of the series differs between compounds
In short: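 600 cells/well were plated with the nonlytic NanoLuc/prosubstrate reagent, pre-incubated 5 h, then given 23 nL of compound in DMSO. Incubation at 37 C for 40 h, with luminescence from viable-cell-reduced substrate read repeatedly from 0 h.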

[4] = A CellTox Green Cytotoxicity Assay to monitor cytotoxicity in HEK293 cells - 16 hour (AID 1224888); further: nearly all actives have a fitted effect of over 35% in size
In short: as §1

[5] = qHTS RealTime-Glo MT Cell Viability Assay in HepG2 cells - 0 hour (AID 1224889); further: nearly all actives have a fitted effect of over 50% in size
In short: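 HepG2 cells (600/well) were dispensed with RealTime-Glo reagents, incubated 5 h at 37 °C, then treated with compounds in DMSO for up to 40 h. Nonlytic NanoLuc luminescence reflecting viable cells was read at each stated time point.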

[6] = A CellTox Green Cytotoxicity Assay to monitor cytotoxicity in HepG2 cells - 8 hour (AID 1224890); further: nearly all actives have a fitted effect of over 45% in size
In short: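 HepG2 cells, 600/well, preincubated 5 h with CellTox Green dye, then exposed to Tox21 compounds in DMSO at 37 C for up to 40 h. Dead-cell DNA fluorescence read at the indicated time point.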

[7] = qHTS assay to identify small molecule HDAC inhibitors (AID 1259364); further: top concentration of the series differs between compounds; nearly all actives have a fitted effect of over 45% in size
In short: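 Wild-type HCT-116 cells, plated overnight at 37 C, exposed to compounds 2 hr at 37 C; luminogenic HDAC-Glo substrate then added 30 min at room temperature. Luminescence reports relative endogenous class I/II HDAC activity.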

[8] = qHTS assay to identify small molecule HDAC inhibitors - cell viability counter screen (AID 1259365); further: series mostly up to about 92 µM; nearly all actives have a fitted effect of over 50% in size
In short: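 Viability readout: CellTiter-Glo luminescence. Wild-type HCT-116 cells, 2hr compound treatment following overnight attachment at 37 C.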

[9] = qHTS assay to identify small molecule agonists of the sonic hedgehog signaling (Shh) pathway (AID 1259368; calls by dose curve;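 further: NIH/3T3-derived 3T3Gli1-Luc cells carrying a stable Gli1-driven firefly luciferase reporter; series mostly up to about 92 µM; nearly all actives have a fitted effect of over 15% in size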)
In short: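 NIH/3T3-derived 3T3Gli1-Luc cells with stably integrated Gli1-driven firefly luciferase, 2,000 cells/well, compounds added after 4 hr. Incubated 24 hr at 37C, 5% CO2; luminescence read after 30 min with luciferase reagent at room temperature.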

[10] = qHTS assay to identify small molecule antagonists of the sonic hedgehog signaling (Shh) pathway (AID 1259369; calls by dose curve; further: nearly all actives have a fitted effect of over 45% in size; further: potency means the concentration at half of the fitted maximal effect)
In short: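 NIH/3T3-derived Gli1-Luc reporter cells plated 4 h, dosed with compound, then stimulated with conditioned medium for 24 h at 37 C. Firefly luciferase luminescence read after 30 min with detection reagent at room temperature.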

[11] = qHTS assay to identify small molecule antagonists of the estrogen receptor alpha (ER-alpha) signaling pathway using the BG1 cell line in the presence of 0.1 nM 17-beta-estradiol - cell viability counter screen (AID 1259241); further: nearly all actives have a fitted effect of over 40% in size
In short: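 The cell line endogenously expresses full-length ER-alpha and carries four EREs driving luciferase. Cells are cultured 5 days hormone-free, treated 22 hr with compounds and 0.1 nM estradiol, then viability is read by fluorescence.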

[12] = qHTS assay to identify small molecule antagonists of the androgen receptor (AR) signaling pathway using the MDA cell line in the presence of 0.5 nM R1881 - cell viability counter screen (AID 1259242); further: nearly all actives have a fitted effect of over 45% in size
In short: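 MDA-kb2 cells (MMTV-luciferase, AR/GR responsive) were treated with compounds plus 0.5 nM R1881 (final) for 16 hr at 37C, 0% CO2. Viability was then read in the same wells as live-cell protease fluorescence (CellTiter-Fluor, 30 min).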

[13] = biological target: Estrogen receptor (Homo sapiens) (UniProt P03372); test: qHTS assay to identify small molecule antagonists of the estrogen receptor alpha (ER-alpha) signaling pathway using the BG1 cell line in the presence of 0.1 nM 17-beta-estradiol (AID 1259244); further: nearly all actives have a fitted effect of over 50% in size; further: potency means the concentration at half of the fitted maximal effect
Estrogen receptor (Homo sapiens), sequence (P03372 whole entry, looked up): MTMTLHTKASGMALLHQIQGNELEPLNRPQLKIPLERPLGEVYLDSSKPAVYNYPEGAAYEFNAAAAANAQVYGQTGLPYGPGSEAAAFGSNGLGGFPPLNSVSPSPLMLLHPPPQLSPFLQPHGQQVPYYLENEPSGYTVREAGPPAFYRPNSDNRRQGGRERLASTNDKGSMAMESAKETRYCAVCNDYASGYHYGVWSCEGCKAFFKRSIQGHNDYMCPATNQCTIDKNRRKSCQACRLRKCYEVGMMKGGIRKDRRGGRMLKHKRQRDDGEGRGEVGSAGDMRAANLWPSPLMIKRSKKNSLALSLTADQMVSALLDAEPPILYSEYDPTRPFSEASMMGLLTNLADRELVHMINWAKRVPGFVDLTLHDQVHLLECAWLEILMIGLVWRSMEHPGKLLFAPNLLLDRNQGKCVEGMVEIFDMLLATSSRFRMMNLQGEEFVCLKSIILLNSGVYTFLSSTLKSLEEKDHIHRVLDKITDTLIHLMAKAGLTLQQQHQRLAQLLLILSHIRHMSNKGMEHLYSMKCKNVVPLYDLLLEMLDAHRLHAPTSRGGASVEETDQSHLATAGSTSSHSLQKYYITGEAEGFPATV
In short: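 VM7Luc4E2 cells (endogenous full-length ER-alpha, 4×ERE-luciferase), kept 5 days in phenol red-free, charcoal-stripped FBS medium; 4,000 cells/well. Compounds added with 0.1 nM (final) 17beta-estradiol, 22 hr at 37C; luminescence read with ONE-Glo after 30 min.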

[14] = qHTS assay to identify small molecule agonists of the sonic hedgehog signaling (Shh) pathway - cell viability counter screen (AID 1259366); further: nearly all actives have a fitted effect of over 50% in size; further: potency means the concentration at half of the fitted maximal effect
In short: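 Viability measured fluorometrically (CellTiter-Fluor, 1hr, 37C) in 3T3 Gli1-Luc reporter cells after 23hr compound exposure within a 24hr incubation at 37C/5% CO2.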

[15] = qHTS assay to identify small molecule antagonists of the sonic hedgehog signaling (Shh) pathway - cell viability counter screen (AID 1259367); further: nearly all actives have a fitted effect of over 55% in size; further: potency means the concentration at half of the fitted maximal effect
In short: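 Using CellTiter-Fluor, viability of Gli1-Luc reporter 3T3 cells is read by fluorescence in the wells used for the Shh luciferase assay. Treatment lasts 23 hr with conditioned medium, then reagent 1 hr at 37C.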

[16] = biological target: Androgen receptor (Homo sapiens) (UniProt P10275); test: qHTS assay to identify small molecule antagonists of the androgen receptor (AR) signaling pathway using the MDA cell line in the presence of 0.5 nM R1881 (AID 1259243); further: nearly all actives have a fitted effect of over 50% in size; further: potency means the concentration at half of the fitted maximal effect
Androgen receptor (Homo sapiens), sequence (P10275 whole entry, looked up): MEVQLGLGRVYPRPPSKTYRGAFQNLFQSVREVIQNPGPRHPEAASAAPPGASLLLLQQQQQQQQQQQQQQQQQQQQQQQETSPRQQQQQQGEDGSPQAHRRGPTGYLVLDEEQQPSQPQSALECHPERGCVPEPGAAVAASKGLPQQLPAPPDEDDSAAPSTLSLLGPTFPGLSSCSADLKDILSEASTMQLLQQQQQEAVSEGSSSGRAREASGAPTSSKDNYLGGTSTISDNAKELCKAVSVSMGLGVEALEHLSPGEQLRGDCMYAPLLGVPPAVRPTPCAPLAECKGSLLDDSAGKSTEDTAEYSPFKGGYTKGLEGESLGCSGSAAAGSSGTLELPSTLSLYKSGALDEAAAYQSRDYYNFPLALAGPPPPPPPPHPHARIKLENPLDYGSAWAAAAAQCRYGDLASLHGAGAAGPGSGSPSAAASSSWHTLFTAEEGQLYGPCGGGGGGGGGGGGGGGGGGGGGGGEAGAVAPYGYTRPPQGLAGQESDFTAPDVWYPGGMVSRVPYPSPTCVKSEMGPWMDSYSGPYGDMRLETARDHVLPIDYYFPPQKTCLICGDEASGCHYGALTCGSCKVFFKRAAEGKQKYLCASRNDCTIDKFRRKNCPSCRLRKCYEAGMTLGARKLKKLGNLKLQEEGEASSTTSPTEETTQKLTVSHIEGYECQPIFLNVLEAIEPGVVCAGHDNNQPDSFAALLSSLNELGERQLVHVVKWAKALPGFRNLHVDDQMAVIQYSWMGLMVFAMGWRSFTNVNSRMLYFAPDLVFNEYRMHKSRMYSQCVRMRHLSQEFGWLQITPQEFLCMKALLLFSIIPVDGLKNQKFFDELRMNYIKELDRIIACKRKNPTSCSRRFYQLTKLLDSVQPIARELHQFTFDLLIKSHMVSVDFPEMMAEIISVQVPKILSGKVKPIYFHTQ
In short: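 MDA-kb2 cells (MMTV-luciferase, responsive to AR and GR) at 3,000/well, rested 5 h at 37C, 0% CO2, then given compounds plus 0.5 nM R1881 (final) for 16 hr. Luciferase read with ONE-Glo after 30 min at room temperature.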

[17] = biological target: Estrogen receptor beta (Homo sapiens) (UniProt Q92731); test: qHTS assay to identify small molecule antagonists of the estrogen receptor beta (ER-beta) signaling pathway (AID 1259378; active means well fitted inhibition curve with a large enough effect in the signal ratio in the repeat runs, not every such curve was filed as active; the % refers to the signal ratio; further: potency means the concentration at half of the fitted maximal effect)
Estrogen receptor beta (Homo sapiens), sequence (Q92731 whole entry, looked up): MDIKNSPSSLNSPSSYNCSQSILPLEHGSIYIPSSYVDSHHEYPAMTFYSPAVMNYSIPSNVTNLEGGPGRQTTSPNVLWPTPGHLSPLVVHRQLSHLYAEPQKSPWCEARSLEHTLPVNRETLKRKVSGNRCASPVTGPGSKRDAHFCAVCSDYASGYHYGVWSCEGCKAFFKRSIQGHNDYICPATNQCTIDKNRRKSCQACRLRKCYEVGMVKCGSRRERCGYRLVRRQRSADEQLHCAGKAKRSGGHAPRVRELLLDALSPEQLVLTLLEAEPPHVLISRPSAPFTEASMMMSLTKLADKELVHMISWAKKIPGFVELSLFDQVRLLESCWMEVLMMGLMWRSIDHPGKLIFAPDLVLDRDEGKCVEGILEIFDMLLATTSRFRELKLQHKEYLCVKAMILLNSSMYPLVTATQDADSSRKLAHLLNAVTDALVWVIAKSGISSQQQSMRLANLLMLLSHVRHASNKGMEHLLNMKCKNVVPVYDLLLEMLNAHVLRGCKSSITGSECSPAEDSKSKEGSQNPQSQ
In short: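 Antagonist mode: compounds added to beta-lactamase reporter HEK293T ER-beta-UAS cells stimulated with E2 (1nM final), 16 hr at 37C. LiveBLAzer B/G FRET substrate, 2 hours room temperature, fluorescence read-out.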

[18] = biological target: Estrogen receptor beta (Homo sapiens) (UniProt Q92731); test: qHTS assay to identify small molecule agonists of the estrogen receptor beta (ER-beta) signaling pathway (AID 1259377; active means well fitted activation curve with a large enough effect in the signal ratio in the repeat runs, not every such curve was filed as active; the % refers to the signal ratio)
In short: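 A UAS-controlled beta-lactamase reporter in ER-beta-UAS-bla HEK293T cells reports receptor activation. Compounds act for 16 hr at 37C in 2% charcoal-stripped serum, and a FRET substrate is read by fluorescence after 2 hours.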
On the % scale 0 is the no-effect control and ±100 the full control effect.

Cc1c(Cl)c(=O)oc2cc(O)ccc12
active: Potency [2] 49 µM | Potency [3] 43.6 µM | Potency [10] 34.4 µM
inactive: Potency [1] | Potency [4] | Potency [5] | Potency [6] | Potency [7] | Potency [8] | Potency [9]

CN1CCN(CCCN2c3ccccc3Sc3ccc(Cl)cc32)CC1
inactive: Potency [1] | Potency [3] | Potency [11] | Potency [12] | Potency [13] | Potency [8] | Potency [9]
active: Potency [14] 10.6 µM | Potency [10] 16.8 µM

O=C1OC(O)C(C(Cl)Cl)=C1Cl (stereo unspecified)
inactive: Potency [1] | Potency [3] | Potency [4] | Potency [5] | Potency [6] | Potency [11] | Potency [12] | Potency [13] | Potency [7] | Potency [8]
active: Potency [14] 44.6 µM | Potency [15] 25.1 µM | Potency [10] 5 µM

C=Cc1ccncc1
inactive: Potency [1] | Potency [2] | Potency [3] | Potency [4] | Potency [5] | Potency [6] | Potency [11] | Potency [12] | Potency [16] | Potency [7] | Potency [8] | Potency [14] | Potency [15] | Potency [9] | Potency [10]

c1ccc(-c2ccccc2-c2ccccc2)cc1
active: Potency [15] 43.3 µM | Potency [10] 15.4 µM
inactive: Potency [1] | Potency [2] | Potency [3] | Potency [4] | Potency [5] | Potency [6] | Potency [11] | Potency [12] | Potency [7] | Potency [8] | Potency [9]

C=C[Si](C)(C)Cl
inactive: cytotoxicity increase [1] -2.48% [at 6.97 µM] | activity change, negative = cytotoxicity [2] -3.65% [at 6.97 µM] | activity change, negative = cytotoxicity [3] -4.42% [at 6.97 µM] | activity change [4] -2.03% [at 6.97 µM, active compounds read high] | activity change, negative = cytotoxicity [5] -16.4% [at 6.97 µM] | cytotoxicity increase [6] -7.78% [at 6.97 µM] | activity change, negative = cytotoxicity [11] -11.6% [at 8.39 µM] | viability change, negative = cytotoxic [12] 0.0065% [at 8.39 µM] | activity change, negative = cytotoxicity [8] -0.871% [at 8.39 µM] | viability change, negative = cytotoxic [14] 9.73% [at 8.39 µM] | viability change, negative = cytotoxic [15] -1.01% [at 8.39 µM] | activity change [9] 1.18% [at 8.39 µM, active compounds read high]

CC1=C(/C=C/C(C)=C/C=C/C(C)=C\C(=O)O)C(C)(C)CCC1
inactive: Potency [1] | Potency [3] | Potency [4] | Potency [5] | Potency [6] | Potency [11] | Potency [12] | Potency [7] | Potency [8] | Potency [14] | Potency [15]

CC1CCC(C(C)(C)O)CC1 (stereo unspecified)
inactive: Potency [1] | Potency [2] | Potency [3] | Potency [4] | Potency [5] | Potency [6] | Potency [11] | Potency [12] | Potency [16] | Potency [7] | Potency [8] | Potency [14] | Potency [15] | Potency [9] | Potency [10]

N#CCCOCCC#N
inactive: Potency [1] | Potency [2] | Potency [3] | Potency [4] | Potency [5] | Potency [6] | Potency [11] | Potency [12] | Potency [16] | Potency [7] | Potency [8] | Potency [14] | Potency [15] | Potency [9] | Potency [17]

c1ccc2cc3c4ccccc4c4ccccc4c3cc2c1
inactive: Potency [1] | Potency [2] | Potency [3] | Potency [4] | Potency [5] | Potency [6] | Potency [11] | Potency [12] | Potency [7] | Potency [14] | Potency [15] | Potency [9] | Potency [10] | Potency [17]

O=C(CCCCCCCCc1cccnc1)N1CCC(C=C(c2ccccc2)c2ccccc2)CC1
inactive: Potency [1] | Potency [4] | Potency [5] | Potency [6] | Potency [11] | Potency [7] | Potency [8] | Potency [15] | Potency [9] | outcome [18]
active: Potency [2] 21.9 µM | Potency [3] 21.9 µM | Potency [16] 27.3 µM | Potency [10] 17.2 µM | Potency [17] 15.4 µM

O=S(=O)(c1ccc(OCc2ccccc2)cc1)c1ccccc1O
inactive: Potency [1] | Potency [4] | Potency [5] | Potency [6] | Potency [11] | Potency [12] | Potency [8] | Potency [14] | Potency [9]
active: Potency [13] 27.3 µM

Cc1ccc(C2OC[C@@H]3OC(c4ccc(C)cc4)O[C@H]([C@H](O)CO)[C@@H]3O2)cc1 (stereo partly specified)
inactive: Potency [1] | Potency [5] | Potency [6] | Potency [11] | Potency [12] | Potency [16] | Potency [13] | Potency [7] | Potency [8] | Potency [14] | Potency [15] | Potency [9] | Potency [10]

C=COCCCC
inactive: Potency [1] | Potency [4] | Potency [5] | Potency [6] | Potency [11] | Potency [12] | Potency [16] | Potency [13] | Potency [7] | Potency [8] | Potency [14] | Potency [15] | Potency [9] | Potency [10] | Potency [17]

CCOC(=O)OC(=O)OCC
inactive: Potency [1] | Potency [2] | Potency [3] | Potency [4] | Potency [5] | Potency [6] | Potency [11] | Potency [12] | Potency [16] | Potency [13] | Potency [8] | Potency [14] | Potency [15] | Potency [9] | Potency [10] | Potency [17]

— PubChem BioAssay (Tox21)
